The full ranking holds about 35,000 sequences; the median of “fluorescence intensity (a.u.)” is about 10,000, and the highest 2% start at about 52,000. What follows is part of a selection rich in the highest values, with near analogues and random picks from the rest.
What follows are sequences tested against T1, OsWOX13 (Oryza sativa, UniProt Q5QMM3 1-267) (assay: protein-binding microarray (RPBM); PBS, 2% BSA, 51.3 ng/ul salmon testes DNA, 50 uM zinc acetate, 200 nM TF, 25 C, 1 h; high values mean tight binding). Conditions: protein: recombinant; tags: N-terminal polyhistidine and DsRed monomer fusion (pET32a); label: CyDye5-dUTP incorporated in the synthesized complementary strand; 3' TTTTT single-stranded linker to array surface; dsDNA, one strand shown.
T1 sequence: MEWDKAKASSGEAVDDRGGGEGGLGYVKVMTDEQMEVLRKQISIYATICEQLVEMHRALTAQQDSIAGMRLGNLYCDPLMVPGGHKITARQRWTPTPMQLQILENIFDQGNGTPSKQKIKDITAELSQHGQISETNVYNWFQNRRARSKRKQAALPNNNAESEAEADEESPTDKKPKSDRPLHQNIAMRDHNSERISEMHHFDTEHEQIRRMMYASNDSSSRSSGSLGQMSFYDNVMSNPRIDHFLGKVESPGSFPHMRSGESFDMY
In short: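 Ni–NTA purification followed expression in E. coli BL21-CodonPlus of transcription factors fused N-terminally to a polyhistidine tag and DsRed. At 200 nM in PBS with 2% BSA, salmon testes DNA and 50 µM zinc acetate, the protein was incubated for 1 h at 25 °C with a custom Agilent array that had been primer-extended with Cy5-dUTP and blocked with 2% BSA. After washing, the array was read on an Axon 4000B scanner. The binding signal is per-feature fluorescence intensity in arbitrary units.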
For “GATATGAGTGACTAATTGACTTTGTGTTGATTTCGAGCAGCGGAGTCACCTAGTGCAG”, the binding signal was 34600 fluorescence intensity (a.u.). In the case of “AATATTGATGCTTAAATTTCTTTCGAAGATCCTATGGAAGCGGAGTCACCTAGTGCAG”, the binding signal is reported as 3840 fluorescence intensity (a.u.). With “TAATAATTAGTGATTAATTATCCTGACCATTGATTCAACACGGAGTCACCTAGTGCAG” the binding signal was 48300 fluorescence intensity (a.u.). With “ACTTAATTAACTTGGTTCTTCCTTTAATTTCTAGCTATATCGGAGTCACCTAGTGCAG” the binding signal was 50100 fluorescence intensity (a.u.). “TTATAATTAGAACTTTTATATGTGTGTTATGCACGACTTACGGAGTCACCTAGTGCAG” was tested, and the binding signal was 4050 fluorescence intensity (a.u.). For “TTTTCTGGTGGCAAGATGATTGAGATATACACCTTGAAGTCGGAGTCACCTAGTGCAG”, the binding signal was 7690 fluorescence intensity (a.u.). In the case of “ATTGATTATTATTTTAAAATAAAATGGCGTGTTAGGTTTTCGGAGTCACCTAGTGCAG”, the binding signal is reported as 47300 fluorescence intensity (a.u.). In the case of “TCCAGTCCAATCAGCCCACCATAATTTGGGCCGGAATAAGCGGAGTCACCTAGTGCAG”, the binding signal is reported as 17600 fluorescence intensity (a.u.). With “ACCTTCACTTGATTGCTGGTGGTAGTAGTAGTAGTAGTACCGGAGTCACCTAGTGCAG” the binding signal was 21700 fluorescence intensity (a.u.). In the case of “TTCTGATCACAGATCAATTACTCTTGATCGCCCATTTATTCGGAGTCACCTAGTGCAG”, the binding signal is reported as 9590 fluorescence intensity (a.u.). In the case of “TAGAATTGATGATACTAGCTATAACTTCCGAGTGAGCACACGGAGTCACCTAGTGCAG”, the binding signal is reported as 16900 fluorescence intensity (a.u.). For “ATAATGGCATAATTTAAATTTTACAAAATACTTATGACACCGGAGTCACCTAGTGCAG”, the binding signal was 12600 fluorescence intensity (a.u.). For “GCAATTTGATTTGGCCTGTATATTATTATGTGCAGGGTTCCGGAGTCACCTAGTGCAG”, the binding signal was 13800 fluorescence intensity (a.u.). For “TTCATATAATTTATAAGGGACATAATGTAATCACCCTATACGGAGTCACCTAGTGCAG”, the binding signal was 10300 fluorescence intensity (a.u.). In the case of “TACGCATTGATTAGTTTTGTCAGGTTAGTATAGAATTTAACGGAGTCACCTAGTGCAG”, the binding signal is reported as 14000 fluorescence intensity (a.u.). With “CAGATTAAAATTTCTGCTCAAGCTAGCCATCGATCATCTGCGGAGTCACCTAGTGCAG” the binding signal was 3930 fluorescence intensity (a.u.). For “TATTGATTTGATAAAACTAATTTAGCATTATAAATATTATCGGAGTCACCTAGTGCAG”, the binding signal was 21300 fluorescence intensity (a.u.). For “TTTAATTGTTATGAACACGACAATGTAATCGGATCATAGACGGAGTCACCTAGTGCAG”, the binding signal was 10100 fluorescence intensity (a.u.). For “AGGTTGCAATCATTGGCCAGACGTTGCATGTCGTTGTTGACGGAGTCACCTAGTGCAG”, the binding signal was 13700 fluorescence intensity (a.u.). For “CCTTGCAATCATTCATCAGAGGAGGAGTTCTACAGTGATGCGGAGTCACCTAGTGCAG”, the binding signal was 3760 fluorescence intensity (a.u.). For “CAATGGTAAATTTATCCAGTCCAAAGTGAAAATATATGGTCGGAGTCACCTAGTGCAG”, the binding signal was 3960 fluorescence intensity (a.u.). For “TTACTTAATTACTATAGATAATTAGTTGATTAGTGTTACTCGGAGTCACCTAGTGCAG”, the binding signal was 45000 fluorescence intensity (a.u.). With “GAGATTGATTGCATATCAGAAGTAAATGATTTCAACAGATCGGAGTCACCTAGTGCAG” the binding signal was 54400 fluorescence intensity (a.u.). “CCCTAATTATGGTACGTGTTGATCGTGCCACTTCTTCCTCCGGAGTCACCTAGTGCAG” was tested, and the binding signal was 39500 fluorescence intensity (a.u.). “TGCTCAATCACACACACACACGCGTGTAATATTAAGATTTCGGAGTCACCTAGTGCAG” was tested, and the binding signal was 10500 fluorescence intensity (a.u.). For “AATATAAATTTAGATTAGCAGTGGTAAGAAGAGGGACGTCCGGAGTCACCTAGTGCAG”, the binding signal was 22600 fluorescence intensity (a.u.). In the case of “AGTAATTTACTTGCTAGCTTGCAACTATTTCTTAGTACATCGGAGTCACCTAGTGCAG”, the binding signal is reported as 3460 fluorescence intensity (a.u.). “TAGTCGTGTCAATTTGGAAAATTGGAAAGCCGTGGGGAGACGGAGTCACCTAGTGCAG” was tested, and the binding signal was 11400 fluorescence intensity (a.u.). In the case of “CTAGATTGAGAGCATCTGATTCAATAATTAGACTTTCAATCGGAGTCACCTAGTGCAG”, the binding signal is reported as 45100 fluorescence intensity (a.u.). “AACCAGATTCACCGTGATTAGTTTCACCCTAGTCTAGTCTCGGAGTCACCTAGTGCAG” was tested, and the binding signal was 10800 fluorescence intensity (a.u.). In the case of “TGATTGGTAATCAATCAATTATTATCATATACTCGCACTGCGGAGTCACCTAGTGCAG”, the binding signal is reported as 62300 fluorescence intensity (a.u.). In the case of “TCTAATTATTTGATATTAGTTATTTTCCTTAACATTCGTGCGGAGTCACCTAGTGCAG”, the binding signal is reported as 49900 fluorescence intensity (a.u.). For “CATCATCTCTAATTTTAATCAAAATATAAACTTTGCAGTGCGGAGTCACCTAGTGCAG”, the binding signal was 9140 fluorescence intensity (a.u.). “TGCTGATTGGTATGCATAGAGTATGTATGGAAACCTTGTGCGGAGTCACCTAGTGCAG” was tested, and the binding signal was 56600 fluorescence intensity (a.u.). In the case of “ACATATAATTGCCACGTCAGCGCCACATCAATGCCACGTGCGGAGTCACCTAGTGCAG”, the binding signal is reported as 23200 fluorescence intensity (a.u.). With “ATGTGAAATTGAATGCAGTAGTATGCACATGAAACTTGGGCGGAGTCACCTAGTGCAG” the binding signal was 11300 fluorescence intensity (a.u.). “CTTAATTACAAATTTGAAATTAATTTGCTAGGTATGTTTACGGAGTCACCTAGTGCAG” was tested, and the binding signal was 63900 fluorescence intensity (a.u.). For “TGGCTGCTGATTGCAACAGTGGTACTGACATTAGCAGCAGCGGAGTCACCTAGTGCAG”, the binding signal was 16300 fluorescence intensity (a.u.). With “AGCAAAATTGATTGCTAATCTTCGGTGTCCAGCAGAGCCCCGGAGTCACCTAGTGCAG” the binding signal was 64900 fluorescence intensity (a.u.). With “TAGTGTAATTTAACACTTAATTAGCCACATTTGTTACACACGGAGTCACCTAGTGCAG” the binding signal was 61900 fluorescence intensity (a.u.). In the case of “TTTTCTTGATTAATTAAATATAAATTTGCATTTCATTTCACGGAGTCACCTAGTGCAG”, the binding signal is reported as 16900 fluorescence intensity (a.u.). In the case of “TATTGATTGATTGGTTAGTACTACAGTACTGTAGGAGTGGCGGAGTCACCTAGTGCAG”, the binding signal is reported as 64700 fluorescence intensity (a.u.). With “ATGATTTGCATGATTGCTTGCTTGCTTGCTGCTATGGCCACGGAGTCACCTAGTGCAG” the binding signal was 62700 fluorescence intensity (a.u.). For “GTAGATAATTAAATCGGATTAGCATTAGATAATCAAGCAACGGAGTCACCTAGTGCAG”, the binding signal was 37000 fluorescence intensity (a.u.). With “ATGCCTGATTGGAAATCTACTATTACTATTCATGATACCGCGGAGTCACCTAGTGCAG” the binding signal was 58500 fluorescence intensity (a.u.). For “ATTAATTAATTAGTCGGCCAACCTAGCTGTTGACTGGGAACGGAGTCACCTAGTGCAG”, the binding signal was 55900 fluorescence intensity (a.u.). “CTTAAACAAATGATAGTACGATCCCATCTGATTGGGTGTTCGGAGTCACCTAGTGCAG” was tested, and the binding signal was 7540 fluorescence intensity (a.u.). For “CCATCTGCTGATAGATTTTCTATTGCCAAATCTTACACCTCGGAGTCACCTAGTGCAG”, the binding signal was 5710 fluorescence intensity (a.u.). In the case of “TTTTGATCACACCATGATTGATGCACAAATCCATATGAACCGGAGTCACCTAGTGCAG”, the binding signal is reported as 36800 fluorescence intensity (a.u.). In the case of “AGTAATTTAAACACGAAAACATTTCTTATTGACAAGAATACGGAGTCACCTAGTGCAG”, the binding signal is reported as 4230 fluorescence intensity (a.u.). With “AAATAATGTACAAAAGGTGATAGATGAAACAATAAAGTAGCGGAGTCACCTAGTGCAG” the binding signal was 4460 fluorescence intensity (a.u.). In the case of “AAAGAGAACACATAATTGATTTGGAGCACCCAAATAATTTCGGAGTCACCTAGTGCAG”, the binding signal is reported as 15200 fluorescence intensity (a.u.). With “TAATATTATATTTAATTTGCATTATTTTAAATATAGTACCCGGAGTCACCTAGTGCAG” the binding signal was 3730 fluorescence intensity (a.u.). “TTTGGGATTATTATAATCTAGATTATTGAGTCATATTACTCGGAGTCACCTAGTGCAG” was tested, and the binding signal was 10300 fluorescence intensity (a.u.).
